The list is not random: actives were taken first. Their share in the collection is about 2.3%.
ZTA counter: ZTA (EBV) inhibition in EBNA-1 counter-screen; P03206; ZTA-DNA binding, fluorescence polarization; inhibition, % at 11 µM; hit rate 0.15% among 320,000; in the data active means inhibition above about 33%
Target sequence (P03206 whole entry, looked up): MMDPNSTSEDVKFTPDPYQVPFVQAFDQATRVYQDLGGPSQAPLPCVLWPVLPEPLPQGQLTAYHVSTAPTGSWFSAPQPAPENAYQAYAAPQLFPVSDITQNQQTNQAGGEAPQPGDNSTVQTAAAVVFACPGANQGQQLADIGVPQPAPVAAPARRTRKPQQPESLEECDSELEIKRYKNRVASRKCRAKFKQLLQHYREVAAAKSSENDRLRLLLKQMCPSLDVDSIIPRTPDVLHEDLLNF
bovine MsrA act: activates bovine MsrA enzyme; purified bovine MsrA, absorbance read-out; activation, % at 10.6 µM; hit rate 0.3% among 360,000; AID 602163; in the data active means activation above about 7.5%;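 further: 0% = vehicle and 100% = reference activator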
PP1 inh: PP1-alpha (human) inhibition in PP5 counter-screen; inhibition, % at 6.7 µM; hit rate 0.9% among 320,000; AID 2235; purified PP1alpha, OMFP fluorescence;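 active means inhibition above the mean inhibition of all tested compounds plus 3 SD, computed separately for each screening campaign, cut at about 15% in these data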
PP5 inh: inhibitors of human protein phosphatase 5 (PP5). P53041. inhibition, % at 6.7 µM. hit rate 0.18% among 320,000. purified PP5c, OMFP substrate fluorescence;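 active means inhibition above the campaign's mean inhibition across all tested compounds plus 3 SD, cut at about 9.5% in these data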;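 further: 0% = DMSO only and 100% = 100 µM cantharidin control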
EBNA-1 inhibitor: blocks EBNA-1 binding to DNA; EBNA-1 DNA binding, fluorescence polarization; inhibition, % at 14.8 µM; hit rate 0.34% among 300,000; AID 1950; in the data active means inhibition above about 28%
MsrA inhibitor: bovine MsrA inhibition | AID 651718 | inhibition, % at 15.5 µM | hit rate 0.75% among 360,000 | purified bovine MsrA, absorbance read-out; in the data active means inhibition above about 4.5%;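 further: 0% = vehicle wells with enzyme and 100% = reference inhibitor wells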
An asterisk follows results filed as active; nt = not tested or not shown.

SMILES	ZTA counter	bovine MsrA act	PP1 inh	PP5 inh	EBNA-1 inhibitor	MsrA inhibitor
COc1ccc(C2NCCc3c2[nH]c2ccccc32)cc1COc1ccc(F)cc1 (stereo unspecified)	6.8	-9.3	17.1*	4.3	9.1	-0.4
Cc1ccc(S(=O)(=O)NC(=O)c2ccc(-c3ccc(-c4ccccc4)cc3)o2)c(C)c1	3.3	nt	15.6*	2.7	17.9	nt
Cc1ccc(NC(=O)/C(=C\C=C\c2ccccc2)NC(=O)c2ccccc2)cc1	14.6	-7.4	8.7	0.8	7.7	3.9
Cc1cc(C(=O)NCC(=O)O)c(C)o1	-15.2	-2.2	1.2	-0.9	-2.9	0.2
CCOc1ccc(Nc2oc(-c3ccccc3Cl)nc2C#N)cc1	-3.1	nt	17.2*	0.3	4.0	2.0
CCC(C)(C)c1ccc(OCCCC[n+]2ccccc2)c(C(C)(C)CC)c1	-0.4	0.6	15.2*	6.1	0.4	0.2
CC(=O)Nc1nonc1NC(C)=O	3.6	-1.0	-1.2	-1.4	-14.9	-0.9
CN(CC(=O)Nc1ccccc1C(F)(F)F)C(=O)COc1cccnc1[N+](=O)[O-]	-22.8	0.3	-0.2	-0.9	-5.6	0.9
O=C(O)c1cccnc1C(=O)O	-3.2	-0.6	-5.1	1.5	18.5	0.4
O=c1cc(O)c2sc3nc(-c4cccnc4)cc(C(F)(F)F)c3c2[nH]1	2.6	-10.1	17.5*	2.8	9.7	1.7
Cc1nn(-c2ccccc2)c(C)c1/C=N/NC(=O)CSc1nnc(SCc2cccc3ccccc23)s1	-5.1	-5.1	16.1*	1.6	17.7	2.1
CC(=O)Oc1ccccc1C(=O)OCCN=C1NS(=O)(=O)c2ccccc21	1.1	-2.0	3.2	0.6	0.5	0.7
O=C(/C=C/c1cccs1)NC(=S)NNC(=O)c1ccccc1O	0.5	-7.1	1.9	2.5	-16.8	6.9*
C#CCOCCOCCOCCNc1nc(N2CCN(C(=O)[C@H](Cc3ccc(O)cc3)n3cc([C@@H](N)C(C)CC)nn3)CC2)nc(N2CCN(C(=O)[C@H](Cc3cc4ccccc4[nH]3)n3cc([C@@H](N)C(C)CC)nn3)CC2)n1 (stereo partly specified)	1.3	-7.9	16.6*	1.0	2.5	nt
CCC(=O)N(C1=C(NC)C(=O)c2ccccc2C1=O)C(C)C	-7.2	-2.5	1.4	2.8	12.7	-1.6
Cc1ccc(NC(=S)N(Cc2ccc(Cl)cc2)Cc2ccc(C(=O)O)cc2)cc1Cl	5.1	-5.0	17.3*	6.1	-9.9	1.0
COc1ccc(OC)c(C2=Nn3c(nnc3-c3ccco3)SC2)c1	9.1	-13.6	-1.4	-0.2	4.6	2.5
CS(=O)(=O)N1CCN(c2ccc([N+](=O)[O-])c(NCc3ccccc3)c2)CC1	1.3	-1.6	2.8	4.8	-5.4	1.0
CCCOC(=O)c1ccc(Oc2c(-c3ccc(OC)cc3O)n[nH]c2C)cc1	12.8	-5.2	-5.0	0.9	4.0	1.4
O=C(O)C1CC=CCC1C(=O)N1CCN(c2nc(-c3ccccc3Cl)c3cc(Br)ccc3n2)CC1 (stereo unspecified)	21.0	-1.9	17.4*	0.1	10.4	0.0
Cc1nc2ccccn2c1C(=O)N/N=C/c1ccc2c(c1)OCO2	5.2	-6.1	2.1	-3.1	-6.3	2.6
Cc1ccc(CN(C(=O)Cn2nnc3ccccc32)C(C(=O)NCc2ccco2)c2cccs2)cc1 (stereo unspecified)	18.7	0.3	16.6*	5.2	-7.8	-1.0
COc1ccc(C(=O)N(C)[C@H]2C[C@H]3c4[nH]c5ccccc5c4CCN3C(=O)[C@H]2CO)cc1	nt	0.4	nt	nt	nt	-0.2
O=C(NC1CCN(S(=O)(=O)c2cccc([N+](=O)[O-])c2)CC1)C1CCCCC1	-8.7	1.3	16.0*	1.8	-9.9	0.5
COc1cc(CNc2ccc(N3CCCC3)cc2)ccc1OCc1ccccc1	75.8*	-4.1	8.5	1.3	74.5*	0.3
SMILES	ZTA counter	bovine MsrA act	PP1 inh	PP5 inh	EBNA-1 inhibitor	MsrA inhibitor
C#CCOCCOCCOCCNc1nc(N2CCN(C(=O)[C@H](Cc3cc4ccccc4[nH]3)n3cc([C@@H](N)C(C)CC)nn3)CC2)nc(N2CCN(C(=O)[C@H](CCCCN)n3cc([C@@H](N)CC(C)C)nn3)CC2)n1 (stereo partly specified)	-15.0	nt	15.9*	1.6	-4.6	nt
Cc1ccccc1NC(=O)C1CCN(S(=O)(=O)c2cccc3nonc23)CC1	-5.3	-3.6	-3.2	0.7	-21.8	0.0
CCc1ccc([C@@H]2CC=C(C(=O)O)[C@H](c3cccc(Cl)c3)N2S(=O)(=O)c2ccc(C)cc2)cc1	5.7	0.5	15.9*	3.1	4.2	0.2
CCS(=O)(=O)Nc1cccc(C2=NN(C(=O)c3ccco3)C(c3ccco3)C2)c1 (stereo unspecified)	9.7	-3.0	1.4	0.8	13.2	3.1
COC(=O)CNC(=O)c1ccccc1	5.9	-1.2	-5.5	4.1	-1.2	0.0
COc1ccc(NC(=O)c2cc(S(=O)(=O)N(Cc3ccccc3)c3ccccc3)ccc2Cl)cn1	2.5	-1.6	4.2	1.9	2.6	1.0
CCN(CC)CC(C)(C)C(=O)/C=C/c1ccc(/C=C/C(=O)C(C)(C)CN(CC)CC)cc1	nt	2.3	nt	nt	nt	11.9*
